Screen size: about 220,000 compounds; about 830 (0.38%) were called active. How the calls were made is not given here. The list comes from a sample in which actives are over-represented; it also holds similar structures and randomly drawn compounds.
These compounds were tested against Regulator of G-protein signaling 16 (Homo sapiens) + Guanine nucleotide-binding protein G(o) subunit alpha (Homo sapiens) (UniProt O15492+P09471) (assay: RGS16-Galphao interaction inhibitors and enhancers – biochemical, human proteins, multiplexed bead flow cytometry, primary screen (AID 1441;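 further: Galphao activated by GDP with aluminum fluoride before binding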)). Conditions: bead-based flow cytometry RGS16-Galphao binding, fluorescence; at 10 µM; actives lie on both sides.
Regulator of G-protein signaling 16 (Homo sapiens) + Guanine nucleotide-binding protein G(o) subunit alpha (Homo sapiens), sequence (O15492 whole entry, looked up): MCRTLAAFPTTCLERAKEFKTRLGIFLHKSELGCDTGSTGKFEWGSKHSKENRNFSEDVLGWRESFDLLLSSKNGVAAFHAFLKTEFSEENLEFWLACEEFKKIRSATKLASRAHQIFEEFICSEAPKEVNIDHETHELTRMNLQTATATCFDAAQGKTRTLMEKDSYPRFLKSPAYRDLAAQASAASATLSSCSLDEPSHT
Regulator of G-protein signaling 16 (Homo sapiens) + Guanine nucleotide-binding protein G(o) subunit alpha (Homo sapiens), sequence (P09471 whole entry, looked up): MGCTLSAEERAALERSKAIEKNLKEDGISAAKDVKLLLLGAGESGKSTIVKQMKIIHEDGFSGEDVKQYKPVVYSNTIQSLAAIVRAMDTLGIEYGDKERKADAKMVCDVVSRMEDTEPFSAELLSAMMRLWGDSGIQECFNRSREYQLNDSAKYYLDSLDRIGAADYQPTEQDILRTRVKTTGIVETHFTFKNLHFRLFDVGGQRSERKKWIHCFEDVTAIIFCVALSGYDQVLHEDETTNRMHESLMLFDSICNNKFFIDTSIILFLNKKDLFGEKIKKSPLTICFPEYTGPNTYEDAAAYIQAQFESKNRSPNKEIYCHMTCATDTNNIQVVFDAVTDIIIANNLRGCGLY

Binding response (% of control), active:
CCOc1ccccc1NC(=O)c1cc(S(=O)(=O)N2CCC3(CC2)OCCO3)ccc1F 4.15%
O=[N+]([O-])C(=c1ccc2c(c1)N1C3=C(CCCC3)CC3CCCCC31N=2)[N+](=O)[O-] (centres undefined) 20.9%
O=C(NCc1ccc(F)cc1)C1CCC(CNc2c(N3CCOCC3)c(=O)c2=O)CC1 (centres undefined) 3.97%
FC(F)Oc1ccccc1C1CC(c2ccc(Br)s2)Nc2ncnn21 (centres undefined) 215% [activator]
CC(C)(C)NC(=O)c1cccc(NC(=O)Cc2ccc(Br)cc2)c1 -3.28%
CCOC(=O)C1Sc2[nH]c(=O)sc2C(c2ccc(Cl)cc2)C1C(=O)OCC (centres undefined) -39.2%
Cc1ccc(N2C(=O)C3C(c4ccccc4)(C2=O)C3(c2ccccc2)c2ccccc2)cc1 (centres undefined) 13.2%
Fc1cc(F)c2nc(Nc3nc4c(F)cccc4s3)sc2c1 192% [activator]
C=CCn1c(Cn2nnc3ccccc32)nnc1SCC(=O)N/N=C/c1cc(Br)cc(OC)c1O -35.2%
CCCn1c(C)cc(C(=O)COC(=O)c2c(C)nn(-c3ccccc3)c2C)c1C -33.9%
O=C(CN1CCCCC1)N1c2ccccc2Sc2ccc(C(F)(F)F)cc21 -6.83%
Cc1cc(C)n(CC(O)CN(c2ccccc2)S(=O)(=O)c2ccc3ccccc3c2)n1 (centres undefined) -6.51%
Cc1ccccc1NC(=S)N(CCCN1CCOCC1)Cc1cccs1 181% [activator]
NC(=O)Cc1ccc2sc(-c3ccccc3)nc2c1 23.6%
CN(C)CCNC(=O)/C(=C/c1cccc([N+](=O)[O-])c1)NC(=O)c1ccccc1 219% [activator]
CCOc1ccc(NC(=O)CSc2nc3ccccc3c(=O)n2Cc2cccs2)cc1 -1.24%

Binding response (% of control), inactive:
CC(Sc1nnc2c(n1)C1CCC2(C)C1(C)C)C(=O)Nc1ccccc1 (centres undefined) 102%
Cc1cc(C(=O)OCC(=O)Nc2nccs2)c2ccccc2n1 99%
COc1ccc(/C=N/n2nnnc2N)cc1OC 125%
O=C(O)C#Cc1cccc2ccccc12 103%
CC(=O)NCCn1c(SCC(=O)Nc2ccc(C)cc2)nc2ccccc2c1=O 197%
COc1ccc(-c2ccc(CNCCCN3CCOCC3)o2)cc1Cl 98.4%
COc1cc(C(=O)Nc2cc(C(F)(F)F)ccc2-n2cncn2)cc(OC)c1OC 98.2%
O=C(Nc1ccc(Cl)cc1)/C(=C1\CCCN1)[N+](=O)[O-] 97.8%
O=C(Nc1ccc(S(=O)(=O)Nc2nccs2)cc1)c1cc(=O)[nH]c2ccccc12 100%
Cc1ccc(N2C(=O)C3CC3C2=O)cc1 (centres undefined) 101%
Cc1nn(-c2ccccc2)c(C)c1C(=O)OCC(=O)NC(=O)NC1CCCCC1 98.5%
O=C(Nc1ccc2cn[nH]c2c1)c1ccc(S(=O)(=O)N2CCOCC2)cc1 92.3%
O=C(Cc1cccs1)Nc1cccc(-c2nc3ccccc3[nH]2)c1 97.3%
S=c1[nH]nc(-c2cc(-c3ccccc3)n[nH]2)n1/N=C/c1c2ccccc2cc2ccccc12 97.7%
CC1Cc2ccccc2N1CC(=O)Nc1ccc(S(N)(=O)=O)cc1 (centres undefined) 93.2%
COc1cc(OC)cc(C(=O)NCCSCc2ccco2)c1 97.1%
COc1ccc2c(c1)C(=C(C#N)C#N)C(=O)N2CCc1ccccc1 113%
COc1cc(/C=C/C(=O)N2c3ccccc3Sc3ccc(C(F)(F)F)cc32)cc(OC)c1OC 97%
CC(=O)Nc1ccc(OCCC[n+]2cccc(C(=O)[O-])c2)cc1 97.8%
CCOC(=O)C1=C(C)NC(=O)N(C(C)=O)C1c1ccc(Cl)cc1 (centres undefined) 109%
CN1CCN(C(=O)C2C3C=CC(C3)C2C(=O)O)CC1 (centres undefined) 102%
COc1ccc(-c2nn(-c3ccccc3)cc2C(=O)Nc2nc(CC(C)=O)ns2)cc1 95.8%
COc1ccc(Br)cc1/C=N/Nc1ccc(Cl)c(C(=O)O)c1 103%
Cc1c(C(=O)Nc2ccccc2Cl)oc2ccc(S(=O)(=O)N3CCC4(CC3)OCCO4)cc12 107%
CC(=O)N(CN1C(=O)C2C3C=CC(C3)C2C1=O)c1cccc(Cl)c1 (centres undefined) 104%
COc1ccc(Cl)cc1C(=O)NNC(=O)c1nc2nc(C)cc(C)n2n1 95.3%
COc1ccc(OC)c(-n2c(-c3ccn[nH]3)n[nH]c2=S)c1 102%
COc1cccc(C(=O)NNC(=O)c2ccccc2Br)c1 105%
COc1ccc2[nH]c(C(=O)Nc3ccccc3Cl)cc2c1 97.5%
CCN1CCN(C(=O)/C=C\C(=O)O)CC1 101%
CNC(=S)NNC(=O)c1cccn(Cc2ccccc2)c1=O 100%
Cc1ccc(S(=O)(=O)c2c(N)n(C)c3nc4ccccc4nc23)cc1 101%
CN1CCN(S(=O)(=O)c2ccc(N3CCN(S(=O)(=O)c4cccs4)CC3)nc2)CC1 98.8%
COc1ccc(S(=O)(=O)N(C)C)cc1NC(=O)CSc1ncccn1 101%
CCOC(=O)CSc1nc2c(c(=O)n(C)c(=O)n2C)n1Cc1ccccc1F 102%
O=C(NCc1ccccc1)c1ccc(S(=O)(=O)Nc2cccc(C(F)(F)F)c2)cc1 80.9%
Cc1cc(C(=O)N/N=C/c2cc([N+](=O)[O-])cc(C)c2O)n[nH]1 78.3%
O=C(COc1ccc(Cl)cc1)N1CCN(c2cccc(C(F)(F)F)c2)CC1 107%
O=C(Cn1ncc(N2CCCC2)c(Br)c1=O)c1ccc(Cl)cc1 103%
CCCC[C@@H]1CN=C(N)N1CCc1cc(C(F)(F)F)cc(C(F)(F)F)c1 100%
COc1ccc(CCNC(=O)C(=O)Nc2ccc3nc4n(c(=O)c3c2)CCCCC4)cc1OC 105%
O=C(COC(=O)/C=C/c1ccc2c(c1)OCO2)NC1CCS(=O)(=O)C1 (centres undefined) 98.5%
Cc1cccc(NC(=O)c2nc[nH]c2C(=O)NCC(=O)OCc2ccccc2)c1 110%
CCC(C)(C)NC(=O)C(c1cccc(OC)c1OC)N(CC(C)C)C(=O)CCC(=O)Nc1cc(C)on1 (centres undefined) 105%
O=C(O)c1ccccc1C(=O)Nc1ccccc1[N+](=O)[O-] 96.6%
CCS(=O)(=O)c1cc([N+](=O)[O-])c(Sc2ccccc2N)s1 91.4%
NS(=O)(=O)c1cccc(NC(=O)CSc2nc3ccccc3n2-c2ccccc2)c1 105%
CCN(CC)CCn1c(N)c(S(=O)(=O)c2ccccc2)c2nc3ccccc3nc21 104%
C=CCNC(=O)/C(=C\c1cccc([N+](=O)[O-])c1)NC(=O)c1ccccc1 98%
CCC(C)N(C(=O)COC(=O)C1C(C(=O)OC)=C(C)NC(C)=C1C(=O)OC)C1CCS(=O)(=O)C1 (centres undefined) 104%
Oc1ccc2ccccc2c1N=Nc1nccs1 99.9%
CCN1CCN(C(=O)CCN2C(=O)c3ccccc3C2=O)CC1 93.9%
COc1ccc(CC(=O)Nc2ccc(C(=O)NC(C)(C)C)cc2)cc1 99.7%
COC(=O)[C@H]1Cc2cnoc2C[C@]1(C)C(=O)O 104%
CC(=O)Nc1cccc(-c2nc3ccccc3s2)c1C 108%
Clc1ccc2nc(CSc3ccccc3)cn2c1 169%
CCOc1cc(CNCc2ccccn2)ccc1OCC(=O)NC(C)(C)C 103%
COC(=O)C(C(=O)Nc1cccc(C)n1)C1CCCCCC1 (centres undefined) 103%
O=C(CN1CCCCCC1)N1c2ccccc2Sc2ccc(C(F)(F)F)cc21 81.4%
O=C(NNC(=S)NC1CCCCC1)c1ccccc1Cl 99.1%
Cc1ccc(Cl)cc1NC(=S)N(CCN(C)C)Cc1cccs1 99.5%
COP1(=O)C[C@@H](O)[C@@H](O)[C@@H](COCc2ccccc2)O1 (some centres undefined) 103%
COc1ccccc1N(C)S(=O)(=O)c1ccc(C(=O)NC2CCCCCC2)cc1 102%
CCCc1cc(=S)n2c([nH]c3ccccc32)c1C#N 97.3%
NC(=O)CC(NC(=O)Cc1cccc2ccccc12)c1ccc(NCc2cc(F)ccc2F)c([N+](=O)[O-])c1 (centres undefined) 100%
CC(C)CC(=O)NC(=S)Nc1cc(C(=O)O)ccc1Cl 103%
C/C(=N\OCC(=O)Nc1ccc(Br)cc1)c1cccs1 99.8%
O=C(O)Cc1sc(-c2ccc(C(=O)O)cc2)nc1-c1ccccc1 99.1%
COC(=O)c1ccc(/C=N\n2c(C)nnc2C)cc1 82.2%
Nc1ccc(OCC(O)C[n+]2ccc(CCS(=O)(=O)[O-])cc2)cc1 (centres undefined) 97.6%
Cc1ccc(OC(=O)c2c(C)nn(-c3ccccc3)c2C)cc1 96.3%
NCCCCCC(=O)N/N=C/c1ccc2nccnc2c1 105%
COC(=O)c1ccccc1NC(=S)NC(=O)c1ccccc1F 101%
Cc1ccc(SCC2=NNC(=O)C2)cc1 110%
C/C(=N\NC(=O)c1cccnc1)c1ccc(-c2ccccc2)cc1 95.2%
Cc1ccc(-n2c(Cc3cccs3)nnc2SCC(=O)OC(C)C)cc1 103%
CCc1nc(NCCO)c(C#N)c2c1CCCC2 92.9%
Cc1ccc(S(=O)(=O)CC(=O)Nc2c(C)n(C)n(-c3ccccc3)c2=O)cc1 98%

From PubChem BioAssay AID1441 (NMMLSC, 2008)
